From ChEMBL document CHEMBL3988442, “University of Dundee, Small-Polar-MMV Screening Library” (2021)
Hit rate of the full screen: of about 85,000 compounds, about 440 (0.52%) showed an effect of 50% or more. For the sample, strong results were picked, then their nearest neighbours and some compounds at random.

Experiment: In vitro enzyme assay to detect hydrolysis of chlorophenol red-beta-D-[…] directly proportional to the number of Toxoplasma stably expressing beta-galactosidase
Type: functional, organism-based, Toxoplasma gondii
Parameters: scale not given: in the data most compounds retested in dose-response had high values

| Structure (SMILES) | Percent Effect (50 µM) | Percent Effect (10 µM) |
| --- | --- | --- |
| Cc1ccc(C(=O)N2CCN(c3nccn3C)CC2)o1 | 58.26% |  |
| CC(=O)Nc1ccccc1CN | -1.882% |  |
| OCc1nnc2n1N=C(c1ccc(Cl)cc1)CS2 | -7.844% |  |
| COc1ccc(NC(=O)CN)cc1Cl | 1.653% |  |
| Cc1nc(N2CCN(C(=O)c3ccco3)CC2)c2c(n1)c(C)nn2C |  | 56.5% |
| COc1ccc(S(=O)(=O)N2C[C@H]3CNC[C@@H](C2)O3)cc1 | -2.543% |  |
| Cc1ccc(C(CCNCCN(C)C)C2CCOC(C)(C)C2)cc1.O=C(O)C(=O)O (stereo not given) |  | 5.223% |
| CC(C)c1cc(NC(=O)c2ccc(NC3CC3)nc2)[nH]n1 |  | 3.917% |
| Cn1cccc1C(=O)N1C[C@@H](OCc2cccnc2)[C@H]2OCCC[C@H]21 |  | 1.724% |
| Cn1cc(NC(=O)CC2C=CCC2)cc(Br)c1=O (stereo not given) | -2.451% |  |
| Cn1ncc(C(=O)N2CCOCC2)c1Cl |  | 29.02% |
| O=C(Cc1ccccc1)NCc1ccncc1 | 2.374% |  |
| Cc1noc(C(C)Nc2ccc3c(c2)CCC(=O)N3)n1 (stereo not given) | -14.26% |  |
| Cn1nc(C(=O)N2CCOCC2)c(Br)c1C(F)(F)F | 24.28% |  |
| O=C(N[C@@H]1CCOC[C@H]1O)c1ccncc1 | -0.1422% |  |
| O=C(CCN1C(=O)CCC1=O)OCCc1cccs1 | -8.658% |  |
| Cn1nc(-c2nc(C(C)(C)C)no2)ccc1=O | 3.371% |  |
| CN(Cc1cnccn1)C(=O)c1ccc(CSc2nnc[nH]2)o1 |  | -8.183% |
| CC(=O)NCc1cccc(OCc2ccccn2)c1 | 53.39% |  |
| CCCn1c(N2CCCC(C)C2)nc2c(C)nn(C)c2c1=O (stereo not given) |  | 58.79% |
| Cn1ncc(C(=O)N2CCN(CCS(C)(=O)=O)CC2)c1Cl |  | 67.81% |
| CCc1nnc(Nc2cc(C)nc(C3CCN(c4cnccn4)C3)n2)s1 (stereo not given) |  | 9.302% |
| O=C(O)C(F)(F)F.O=C([C@@H]1CCO[C@@H]2CCN(Cc3cccs3)C[C@H]21)N1CCCCO1 |  | -10.74% |
| Cc1oc(-c2ccoc2)nc1CN1CCCCC1CCc1ccccc1 (stereo not given) |  | -14.19% |
| O=C(CCCNC(=O)C1CC1)Nc1cnn(-c2ccccc2Cl)c1 |  | 12.28% |
| CCOCCC(=O)Nc1ccnn1-c1ccc(Cl)cc1 |  | -1.702% |
| Cc1cc(C)n(CC(=O)NCCc2ccc[nH]2)n1 | -10.28% |  |

| Structure (SMILES) | Percent Effect (50 µM) | Percent Effect (10 µM) |
| --- | --- | --- |
| CCS(=O)(=O)Nc1ccc(C(=O)NC2CC2)cc1 | -14.67% |  |
| O=C(NCc1nc(C2CC2)no1)Nc1nncs1 | 96.18% |  |
| CN1CCCC1CCSc1nc(N)c(C#N)cc1C#N (stereo not given) | -0.4089% |  |
| c1csc(-c2noc(C3CCCOC3)n2)c1 (stereo not given) |  | -3.059% |
| Cc1noc(CCCNC(=O)c2ccon2)n1 | 62.73% |  |
| CCn1cc(S(=O)(=O)N2CCNCC2)c(C)n1 | -15.85% |  |
| NC1CCN(CC2CC2)CC1 | 2.288% |  |
| CN(C)CCCNCCC(c1ccccc1)C1CCOC(C)(C)C1.O=C(O)C(=O)O (stereo not given) |  | 13.16% |
| Cc1c(C(=O)NC(C)C)nnn1Cc1ccccc1 | 17.24% |  |
| CCCNC(=O)C1=NN(C)C(=O)CC1 | -13.89% |  |
| CC(=O)c1ccc(OCC(O)CNC2CCCC2)cc1 (stereo not given) | 6.61% |  |
| O=C(Nc1ccccc1N1CCCC1)C1CCOC1 (stereo not given) | 2.349% |  |
| Cc1ccc(CN(CCCn2ccnc2)Cc2c(F)cccc2F)s1.O=C(O)CC(O)(CC(=O)O)C(=O)O |  | 36.95% |
| CC(=O)c1sc(NCCc2ccccn2)nc1C | -25.25% |  |
| NCc1ccc(N2CCS(=O)(=O)CC2)cc1 | 2.889% |  |
| NCC(=O)c1ccncc1 | -6.113% |  |
| CC(C)(C)OC(=O)NCc1cc(C(N)=O)co1 | -10.17% |  |
| CC(C)C(O)CCNS(=O)(=O)c1ccccc1 (stereo not given) | 62.33% |  |
| CC(C)(C)OC(=O)CNC1CCOCC1 | -4.673% |  |
| NCc1cccc(OCc2ccccn2)c1 | -1.325% |  |
| CCNS(=O)(=O)c1csc(C(=O)Nc2cc(C)on2)c1 | 60.53% |  |
| O=C(NC1(CCO)CCC1)c1c(O)cc(F)cc1F | -3.362% |  |
| COc1ccnc(N2CCC(F)(CO)C2)n1 (stereo not given) | 3.064% |  |
| CCSc1cc(C(=O)N2CC[S+]([O-])CC2)ccn1 | 18.59% |  |
| CCOCC(=O)N(Cc1ccc(O)c(OC)c1)C1CC1 | -4.406% |  |
| CNC(=O)CSCc1ccc2ccccc2n1 | 15.55% |  |
| Cc1noc(C)c1S(=O)(=O)N1CC[S+]([O-])C(C)(C)C1 (stereo not given) | -20.3% |  |

| Structure (SMILES) | Percent Effect (50 µM) | Percent Effect (10 µM) |
| --- | --- | --- |
| O=C(C1CC1)N1CCC(Oc2cccnc2)C1 (stereo not given) | 1.461% |  |
| CSCC(CCO)NC(=O)c1cc(F)ccc1O (stereo not given) | 96.99% |  |
| COc1ccccc1C(=O)N1CCN(C2CC2)C(=O)C1 | -3.275% |  |
| CC(N)c1ccc(N2CCCCC2=O)cc1 (stereo not given) | 3.622% |  |
| CCC(CC)NC(=O)CSc1nnc(N)n1C | -0.697% |  |
| CCOc1ncccc1C(=O)NCC1CCCN1CC (stereo not given) | -0.459% |  |
| CN(Cc1noc(C2CC2)n1)C1CCN(Cc2ccccc2C#N)C1 (stereo not given) |  | 2.644% |
| COc1cc(CN)cc(Br)c1OC | 0.1756% |  |
| O=C(NCc1cn2ccccc2n1)c1ccc(=O)oc1 | -17.09% |  |
| CN(C)C(=O)C1CCN(Cc2ccccc2F)CC1 | -0.8921% |  |
| CC(=O)N1CCN(C(=O)CCC(C)C)CC1 | -13.31% |  |
| OC1(c2ccccc2Cl)CCNCC1 | 6.16% |  |
| CN(C)c1ncc2c(n1)CN(C1CCSCC1)C2=O |  | 78.86% |
| CCN(CCNS(=O)(=O)N1CCOCC1)C(=O)OC(C)(C)C |  | 51.95% |
| CCS(=O)(=O)NCCCN(C)C1CCSC1 (stereo not given) | -2.223% |  |
| CN(CCCC1CCCO1)C(=O)c1cccc(N)n1 (stereo not given) | 1.142% |  |
| Clc1ccccc1C1(c2ccnc(CC3CC3)n2)CCNCC1 |  | 35.91% |
| CCC1=NC(SCC(=O)c2ccccc2)c2cc(CC)sc2N1 (stereo not given) |  | 88.55% |
| CSCCC(=O)NC(C1CCNCC1)[C@H]1C[C@H](O)C1 (stereo not given in full) | 2.303% |  |
| COc1cc(-c2cnnc(NCCCOC(C)C)n2)cc(OC)c1OC |  | 4.137% |
| CCC(C)Oc1ccc(CNCCc2c[nH]cn2)cc1Cl (stereo not given) |  | 81.15% |
| CCS(=O)(=O)CCN(C)C(=O)Nc1cc(F)cc(Cl)c1 | 0.02752% |  |
| CC(C)C(=O)N1CCN(CCc2ccccn2)CC1 | -1.569% |  |
| Cc1ccc(CN(C)C(=O)CN2CCCC(Cn3cncn3)C2)cc1 (stereo not given) |  | -19.93% |
| CCOC(=O)c1sc(O)nc1C | -0.2183% |  |
| CC1(C)CC(n2cccn2)C(C)(C)O1 (stereo not given) | 95.21% |  |
